Measurements from PubChem BioAssay AID1851 (National Center for Advancing Translational Sciences (NCATS), 2009).
The whole screen tested about 16,000 compounds, of which about 5,800 (36%) were called active. About 23% were inconclusive and are not listed. The call rests on the fitted dose curve; in most records, active means well fitted curve in the direction sought with a large enough effect; inconclusive means small, poorly fitted or top-dose-only effect, or effect the other way; inactive means no such curve, though single readings can be large or run the other way. The list shows a part of the results.

The molecules below were run against Cytochrome P450 2C19 (Homo sapiens) (UniProt P33261) (assay: Cytochrome panel assay with activity outcomes). Details: recombinant CYP, pro-luciferin dealkylation, luminescence, p450-cyp2c19; series mostly up to 57.1 µM; activity, negative = inhibition: at the top concentration.
On the % scale 0 is the no-effect control and ±100 the full control effect.

Cytochrome P450 2C19 (Homo sapiens), sequence (P33261 whole entry, looked up): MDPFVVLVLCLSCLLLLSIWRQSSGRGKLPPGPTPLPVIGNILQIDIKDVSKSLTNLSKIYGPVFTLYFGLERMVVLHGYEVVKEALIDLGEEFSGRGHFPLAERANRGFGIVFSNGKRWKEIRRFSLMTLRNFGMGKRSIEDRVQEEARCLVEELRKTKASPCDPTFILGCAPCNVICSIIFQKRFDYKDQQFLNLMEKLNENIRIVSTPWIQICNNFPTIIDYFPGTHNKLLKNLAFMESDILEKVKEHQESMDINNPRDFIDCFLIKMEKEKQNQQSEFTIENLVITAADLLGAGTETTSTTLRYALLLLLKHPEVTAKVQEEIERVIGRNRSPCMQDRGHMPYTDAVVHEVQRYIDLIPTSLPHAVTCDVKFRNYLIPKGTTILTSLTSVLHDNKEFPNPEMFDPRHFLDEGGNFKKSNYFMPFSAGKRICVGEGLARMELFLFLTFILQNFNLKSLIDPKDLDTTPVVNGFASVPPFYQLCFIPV

activity, negative = inhibition, inactive:
O=C(O)[C@H]([C@H]1NCCS1)N1Cc2ccccc2C1 -31.8% [at 11.4 µM], Nc1nc(-c2cccnc2)cc(-c2cc(-c3cccnc3)nc(N)n2)n1 -16.6% [at 11.4 µM], Cn1c(=O)c2c(ncn2CCO)n(C)c1=O 33.6% [at 25.6 µM], COc1ccccc1CN1CC[C@@]2(CCCN(C(=O)c3c(C)noc3C)C2)C1 -31.8%, CN(C)c1ccc(-c2noc(C3CCN(S(=O)(=O)c4cccc(C(=O)O)c4)CC3)n2)cc1 -27.6%, CCOC(=O)/C(C#N)=C1/C=CN(C)C=N1 10.6%, Cn1c(=O)c2[nH]c(SCc3ccccn3)nc2n(C)c1=S 29.1% [at 11.4 µM], CC(C)(C)CC(C)(C)c1cc(O)c(O)c(CN2CCCCC2)c1 -5.03% [at 11.4 µM], O=C1O[C@H](CN2CCOCC2)CN1/N=C\c1ccc([N+](=O)[O-])o1 8.96% [at 25.6 µM], CC(=O)Nc1ccc2c(c1)/C(=C/c1ccc([N+](C)(C)C)cc1)c1ccccc1-2 -19.5% [at 11.4 µM], Nc1ccc(S(=O)(=O)Nc2ncccn2)cc1 25.6% [at 25.6 µM], C/C(CCN1CCCCc2nc(C)c(C)cc21)=N\O[C@@H](C)c1cc(-c2c(C)cc(C)cc2C)no1 -41.4% [at 11.4 µM], NC(=S)Nc1cccc2cccnc12 -16.1%, COc1ccc(NC(=O)N2CC3(CCN(C(=O)c4cccn4C)CC3)C2)cc1 2.63%, CCOC(=O)/C(C#N)=C\N(C)C -6.23%, COc1ccc(NC(=O)C2(c3ccc(NC(=O)c4ccc(C)cc4)cc3)CCCC2)cc1 23.1%, C/C(CCN1CCCCc2nc(C)c(C)cc21)=N\OC[C@@H](C)[C@H](OCc1ccccc1)C(C)C -22.2% [at 11.4 µM], CCc1ccccc1NC(=O)c1nnn(CC(=O)Nc2ccccc2C)c1N -8.56%, N[C@@H](Cc1nn[nH]n1)C(=O)O -17.6% [at 11.4 µM], O=S(=O)(c1ccccc1)c1cnn2c(C(F)(F)F)cc(-c3ccc(F)cc3)nc12 -26.6%, CN1CCCN(C)C1c1cc([N+](=O)[O-])ccc1O -15% [at 11.4 µM], COc1ccc(CNc2ncnc3ccc(-c4cccc(C#N)c4)cc23)c(OC)c1 -35.9%, CCSc1nnc2n(N)c(=O)c3ccccc3n12 -68.5%, CC(=O)OC[C@@H]1O[C@@H](O/N=C2/C[C@@H](O)[C@@H](O)[C@@H]3[C@@H]4C(=O)N(C5CCCCC5)C(=O)[C@H]4CC[C@@H]23)[C@H](OC(C)=O)[C@H](OC(C)=O)[C@@H]1OC(C)=O 2.25% [at 11.4 µM], c1ccc(-n2ncc3c2ncn2cnnc32)cc1 -25.1%, O=C1[C@@H]2[C@H]3[C@H](O)[C@H](O)C/C(=N/OCc4ccccc4)[C@@H]3CC[C@H]2C(=O)N1c1ccc(F)cc1F -20.4% [at 11.4 µM], C1CNCCOCCNCCN1 -22.9%, O=C(CSc1ccccc1C(=O)O)NCc1ccco1 -3.72%, Cn1cccc1C(=O)N1CCC2(CCN(C(=O)Nc3ccccc3)CC2)CC1 -13.8%, COC(=O)[C@](C)(N)Cc1ccc(O)cc1 -6.96%, CCC(CC)C(=O)c1c[nH]c(C(=O)NCCCN2CCOCC2)c1 17.8%, O=C(O)Cc1ccc(NC(=O)C2CCCCC2C(=O)O)cc1 (stereo not drawn) -12.8%, O=C(O)[C@@H](S)[C@H](S)C(=O)O -39.9% [at 11.4 µM], CC(C)CN1CCCC2(CCN(C(=O)c3cc(C(F)(F)F)cc(C(F)(F)F)c3)CC2)C1 -8.77%, c1ccc(CSc2nnc3c4ccccc4c4ccccc4c3n2)cc1 -34.7% [at 11.4 µM], Cc1ccc(-n2c(O)cnc2Nc2nc(C)cc(C)n2)cc1 -16.7%, COc1ncc2nc(-c3ccc(Cl)cc3)c(=O)n(-c3ccccc3)c2n1 -31.9%, C=CCNC(=O)C1CCN(S(=O)(=O)CC)CC1 -20.8%, CN1CCN(NC(=O)c2ccccc2F)CC1 2.59%, CNC[C@@H](SC)c1ccc(O)c(O)c1 -19% [at 11.4 µM], C/C(=N\[N+](C)(C)C)c1ccc(C)c(C)c1 17.4% [at 11.4 µM], CNC(=O)[C@@H]1O[C@@H](n2cnc3c(NCc4cccc(I)c4)ncnc32)[C@H](O)[C@@H]1O 22.5%, CC(C)NC[C@H](O)COc1cccc2ccccc12 0.306%, N#Cc1ccc(C(=O)Nc2ccc(N3CCN(C(=O)c4ccco4)CC3)cc2)c(F)c1 32.4%, CCOC(=S)SCC(=O)O 38.2% [at 11.4 µM], NCC[C@H]1CCC[C@H](CCN)N1 -4.62%, CC(=O)OC[C@@H]1O[C@@H](O/N=C2/C[C@@H](O)[C@@H](O)[C@@H]3[C@@H]4C(=O)N(C(C)(C)C)C(=O)[C@H]4CC[C@@H]23)[C@H](OC(C)=O)[C@H](OC(C)=O)[C@@H]1OC(C)=O 11.3% [at 11.4 µM]

AC50, active:
O=C(Oc1ccc2ccccc2c1Br)N1CCCCCC1 1.78 µM, CC(=O)N1CCC2(CCCN(Cc3nccs3)C2)CC1 5.01 µM, COc1ccc(-c2noc(C3CCCN(C(=O)c4ccccc4OC)C3)n2)cc1OC (stereo not drawn) 11.2 µM, CCOC(=O)/C(C#N)=C1/SC(CC)C(=O)N1c1ccc(Br)cc1 (stereo not drawn) 1.58 µM, CC(C)OCCCn1c(=S)[nH]c2ncccc2c1=O 14.1 µM, COCCNC(=O)COC(=O)/C=C/c1cnc2ccccc2n1 22.4 µM, O=C1C=C(Nc2ccc(Cl)cc2)CC(c2ccc(Cl)cc2)C1 (stereo not drawn) 1.58 µM, Cn1c(/C=C/c2ccc([N+](=O)[O-])o2)nc2ccccc2c1=O 14.1 µM, COc1ccc(-c2cc(C(F)(F)F)nc(NC3CCCC3)n2)cc1OC 22.4 µM, COc1cc(C2C(C(=O)OCCC#N)=C(C)NC3=C2S(=O)(=O)c2ccccc23)cc(OC)c1OC (stereo not drawn) 20 µM, c1ccc(NN(Cc2cnccn2)c2ccccc2)cc1 2 µM, Cc1c(N2C(=O)/C(=C3/C(=O)N(C)c4ccccc43)SC2=S)c(=O)n(-c2ccccc2)n1C 2.82 µM, CCCCNC(=S)NNC(=O)c1csc2c1CCC(C)C2 (stereo not drawn) 3.98 µM, COc1ccc(N2C(=O)NC(NC(=O)c3ccncc3)(C(F)(F)F)C2=O)cc1 (stereo not drawn) 6.31 µM, CCCCCCCCSc1nnc(CSc2nc3nc(C)cc(C)n3n2)o1 7.94 µM, O=C(Nc1cccc(C(F)(F)F)c1)N(Cc1ccc(Cl)cc1)CC(O)C(F)(F)F (stereo not drawn) 3.98 µM, COc1ccccc1-c1cc(NCc2cccc(C)c2)ncn1 3.98 µM, O=C(NCCN1CCOCC1)c1ccc2ccccc2c1 7.94 µM, COc1ccc(CCNC(=O)CCN2C(=O)C(C)Oc3ccc(C)cc32)cc1OC (stereo not drawn) 20 µM, CC(C)(C)n1nnnc1C(c1cccnc1)N(Cc1ccccc1)Cc1ccco1 (stereo not drawn) 11.2 µM, CCn1c2ccccc2c2cc(/C=N/n3cn[nH]c3=S)ccc21 3.55 µM, COC(=O)c1ccc(Oc2nc(N(C)C)nc(N3CCOCC3)n2)cc1 14.1 µM, COc1cccc(-c2cc(NCCc3c[nH]c4ccc(OC)cc34)ncn2)c1 0.501 µM, COc1ccccc1-c1ccc2ncnc(N(C)C)c2c1 0.501 µM, COc1ccc(C(=O)/C=C2/c3ccccc3CC(C)(C)N2C)cc1 15.8 µM, COc1ccc(CNc2ccnc(-c3ccccc3C(F)(F)F)n2)c(OC)c1 10 µM, COc1cc(C2C(=O)N(C3CCCC3)CC(=O)N2Cc2ccco2)ccc1OC(C)C (stereo not drawn) 4.47 µM, Cc1nc2cncnc2n(C2CC2)c1=O 3.98 µM, O=c1c(CCc2ccccc2)nc2cncnc2n1Cc1ccccc1Cl 5.01 µM, O=C(Cc1ccccc1)N/N=C\c1ccc(Br)o1 10 µM, Cc1cc(NC(=O)CCN2C(=O)C3C4CCC(C4)C3C2=O)c(C)cc1Br (stereo not drawn) 11.2 µM, CNc1ncnc2c1ncn2[C@H]1C[C@H](OP(=O)(O)O)[C@H](COP(=O)(O)O)O1 1 µM, CN(c1ccccc1)c1ccc(/C=c2\s/c(=C(/C#N)C(=O)C(C)(C)C)n(Cc3ccco3)c2=O)cc1 1.78 µM, CCCn1nnc(NC(=O)c2ccc(-c3cccc(Cl)c3)o2)n1 20 µM, O=C1C(SCCO)=C(SCCO)C(=O)c2ccccc21 0.0794 µM, Clc1cccc(N/N=C/c2ccc(N3CCOCC3)cc2)c1 10 µM, COc1cccc([C@@H]2Oc3ccc(OC)cc3/C(=N/OC[C@@H](C)[C@H](OCc3ccccc3)C(C)C)[C@@H]2O)c1 2 µM, N#Cc1ccccc1Sc1ccccc1N 2.82 µM, CC(=O)Nc1cc(S(=O)(=O)Nc2ccccc2)c(C)cc1C 25.1 µM, O=C1CC(c2cccs2)c2cc3c(cc2N1)OCO3 (stereo not drawn) 1.12 µM, NC(=S)N/N=C/c1ccccc1OCc1cccc(Cl)c1 2.24 µM, Cc1ccc(SCCCn2cnc3ccccc3c2=O)cc1 2.24 µM, COC(=O)[C@@H]1CC[C@H](C)[C@@H](c2ccc(C)cc2)N1C(=O)c1ccc(/C=N\OC[C@@H]2O[C@H](c3ccccc3)C=C[C@@H]2Oc2ccc(OC)cc2)cc1 0.0501 µM, COc1cc(-c2nnc(SCC(=O)Nc3ccc4c(c3)OCCO4)o2)cc(OC)c1OC 11.2 µM, CSc1nc(NC2CCCC2)c([N+](=O)[O-])c(NC2CCCC2)n1 5.01 µM, CC(C(=O)NC1CCCC1)N(C(=O)c1ccc(-c2ccccc2)[nH]1)c1ccccc1F (stereo not drawn) 3.98 µM
